One assay has as its system UACC-62 melanoma. In words: NCI-60 one-dose screen, 48 h (100 = growth as untreated, 0 = no growth, -100 = all killed). As to conditions: 10 µM unless noted.
The subject of another assay is TK-10 renal. The description is as above. As to conditions: 10 µM unless noted.

“And” between values parts separate entries of the source, which are not always exact repeats. Identical values can stand only once. Compounds without any hit were thinned out: in the full panel of roughly 83,000, 20% have a hit.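 Single-concentration screen, 48 h exposure, 96-well plates. Endpoint: percent growth. Below 10 = active.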 The source made the active and inactive calls.

Regarding `Cc1ccc(OCC2OC(n3cnc4nc(N)nc(Cl)c43)CC2Oc2ccc(C)cc2)cc1` (centres undefined), the growth is 50.4% [100 µM] (inactive) and -64% [100 µM] (active) in the assay on UACC-62 melanoma; 104% [100 µM] (inactive) and -84.6% [100 µM] (active) in the assay on TK-10 renal.
As for `CCC(c1ccc(N(C)C)cc1)C1NC(=S)NC1=O` (centres undefined), the growth with UACC-62 melanoma is 20.7% [100 µM] (inactive) and 17.1% [100 µM] (inactive); in the assay on TK-10 renal, 47.6% [100 µM] (inactive) and 37.5% [100 µM] (inactive).
On to `O=C(Nc1cccc(NC(=O)C(=O)C2CCC3=C(Sc4ccccc4N3)C2=O)n1)C(=O)C1CCC2=C(Sc3ccccc3N2)C1=O` (centres undefined), for which the growth in the assay with UACC-62 melanoma was 50.7% [100 µM] (inactive) and -46.3% [100 µM] (active); in the assay with TK-10 renal, 103% [100 µM] (inactive) and 15.7% [100 µM] (inactive).
For `Cc1ccc(OCC2OC(n3cnc4nc(Cl)nc(Cl)c43)CC2Oc2ccc(C)cc2)cc1` (centres undefined), the growth in the assay with TK-10 renal was 1.81% [100 µM] (active) and -100% [100 µM] (active).
For the molecule `COc1c(OC)c(OC)c2c(c1OC)c(=O)c1ccccc1n2C`, the growth in the assay on UACC-62 melanoma was 38.1% [100 µM] (inactive) and -44.4% [100 µM] (active); in the assay on TK-10 renal, 87.4% [100 µM] (inactive) and 35% [100 µM] (inactive).

The values above are taken from PubChem BioAssay (NCI).
